Inconclusive results are not listed. Activity calls are given as the source filed them. Unless noted, the call rests on the fitted dose curve; in most records, active means well fitted curve in the direction sought with a large enough effect; inconclusive means small, poorly fitted or top-dose-only effect, or another doubt; inactive means no such curve, though single readings can be large; an effect the other way counts as inactive or inconclusive.

The record followed here is PubChem BioAssay (NCATS).

Experiment [1] can be described thus: Validation of Assay for Modulators of Lamin A Splicing (AID 1459; active means well fitted curve in the direction sought with a large enough effect in the signal ratio; the % refers to the signal ratio;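 further: cells exposed to compound for two days before reading; 0% is about no effect; ratio rise marks activators and ratio drop marks inhibitors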). The essentials: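 HeLa S3 lamin A-EGFP/DsRed2 stable clone, 600 cells/well, Opti-MEM 2% FBS; compounds by pin tool; 48 hrs, 37 °C/5% CO2; Acumen 488 nm scan, objects 10-100 um; GFP/RFP intensity ratio.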
Experiment [2] in a line: qHTS Assay for Lipid Storage Modulators (AID 1519; calls by dose curve; on activity change, negative = inhibition: on the % scale 0 is the no-effect control and ±100 the full control effect). The following applies: Drosophila S3 cells, BODIPY lipid droplet/cell ratio, laser cytometry, cells loaded with oleic acid. The essentials:
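Cells seeded at 5,000 per well were treated with compounds over a concentration series and loaded with oleic acid (400 uM, as added). Lipid droplet fluorescence (488 nm excitation, 500-530 nm channel) was read by laser-scanning cytometry and normalized to 20 uM Triacsin C.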
Background: Quantitative high-throughput screening tests each substance at several concentrations.

The target in experiment [3] is DNA repair nuclease/redox regulator APEX1 (Homo sapiens) (UniProt P27695). The experiment is described as follows: qHTS Validation Assay for Inhibitors of the Human Apurinic/apyrimidinic Endonuclease 1 (APE1) (AID 1705;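 further: TAMRA fluorescence gain over two minutes as APE1 cuts a quenched THF abasic duplex; on the % scale 0 is the no-effect control and ±100 the full control effect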). The method, boiled down: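 qHTS, 1536-well. APE1 + cpd 15 min RT → 50 nM TAMRA/BHQ-2 THF-abasic dsDNA substrate → kinetic fluorescence, 3 reads/60 s; delta(read3−read1) = reaction progress. No-enzyme buffer = negative control.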
Chain of DNA repair nuclease/redox regulator APEX1 (Homo sapiens) (P27695 whole entry, looked up): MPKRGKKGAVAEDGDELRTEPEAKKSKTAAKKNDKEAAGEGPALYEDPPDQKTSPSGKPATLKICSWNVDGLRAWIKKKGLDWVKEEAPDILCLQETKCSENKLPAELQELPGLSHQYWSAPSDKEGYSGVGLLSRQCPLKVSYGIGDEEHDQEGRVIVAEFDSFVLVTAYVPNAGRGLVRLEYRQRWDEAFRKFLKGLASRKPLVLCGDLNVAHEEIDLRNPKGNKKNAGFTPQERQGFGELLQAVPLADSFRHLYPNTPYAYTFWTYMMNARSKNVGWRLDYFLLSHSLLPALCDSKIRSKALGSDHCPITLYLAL

Experiment [4] in a line: Counterscreen for APE1 Inhibitors: Fluorescent Dye Displacement Validation Assay (AID 1707).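 Further: plate controls were ThO with dsDNA and no compound for no effect and ThO without dsDNA for full effect.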 The method, boiled down:
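Compounds are scored by their ability to displace Thiazole Orange (250 nM) from a 50 nM TAMRA-tagged duplex bearing a tetrahydrofuran abasic site. Buffer is 50 mM Tris-HCl pH7.5, 50mM NaCl, 2 mM MgCl2, 0.01% Tween-20.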

The target of experiment [5] is Endonuclease 4 (Escherichia coli (strain K12)) (UniProt P0A6C1). As to the kind of experiment: Counterscreen for APE1 Inhibitors: qHTS Validation Assay for Inhibitors of Endonuclease IV (AID 1708). Further: on the % scale 0 is the no-effect control and ±100 the full control effect. The essentials: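 2 nM enzyme was preincubated with compounds for 15 min at room temperature in 50 mM Tris-HCl pH 7.5, 50 mM NaCl, 2 mM MgCl2, 1 mM DTT, 0.01% Tween-20. 50 nM THF-abasic TAMRA/BHQ-2 duplex substrate started the reaction.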

Experiment [6] can be described thus: qHTS for differential inhibitors of proliferation of Plasmodium falciparum line 7G8 (AID 1815).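 Further: potency means the concentration at half of the fitted maximal effect; parasite growth measured after three days of incubation.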
Experiment [7] is described as follows: qHTS for differential inhibitors of proliferation of Plasmodium falciparum line GB4 (AID 1816).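 Further: potency means the concentration at half of the fitted maximal effect; parasite growth measured after 72 h incubation.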 Particulars: Potency: Plasmodium falciparum GB4 proliferation inhibition.
Experiment [8] is described as follows: qHTS for differential inhibitors of proliferation of Plasmodium falciparum line D10 (AID 1877).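 Further: potency means the concentration at half of the fitted maximal effect; parasites grown with compound for 72 h before DNA staining.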
Experiment [9] can be described thus: qHTS for differential inhibitors of proliferation of Plasmodium falciparum line W2 (AID 1883).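 Further: potency means the concentration at half of the fitted maximal effect; parasites grown with compound for 72 h before lysis and staining.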 The following applies: Potency: Plasmodium falciparum W2 proliferation inhibition.
The nature of experiment [10]: qHTS for differential inhibitors of proliferation of Plasmodium falciparum line HB3 (AID 1886).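 Further: potency means the concentration at half of the fitted maximal effect; parasites grown with compound for 72 h before SYBR Green readout.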 The following applies: Potency: Plasmodium falciparum HB3 proliferation inhibition.
Experiment [11] has as its target ATP-dependent DNA helicase Q1 (Homo sapiens) (UniProt P46063). As to the kind of experiment: qHTS Validation Assay for Inhibitors of RecQ-Like Dna Helicase 1 (RECQ1) (AID 2353).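 Further: plate controls were DMSO vehicle for no effect and enzyme-free control for full effect.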 The method, boiled down: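 50 nM RECQ1T1 preincubated 15 min with compound in Tris pH 8.0 buffer with MgCl2, DTT, Tween-20 and 2.5 ug/ml poly(dI-dC); started with 200 nM TAMRA/BHQ-2 forked duplex and 2 mM ATP. Unwinding read as fluorescence (525/598 nm), two reads 2 h apart.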

The nature of experiment [12]: Validation screen for small molecules that induce DNA re-replication in MCF 10A normal breast cells (AID 463097). Further: 0% is about no effect; nearly all actives have a fitted effect of over 60% in size. The method, boiled down:
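Image-based qHTS: normal breast cells are incubated with compound for 48 hr, stained with Hoechst, and scanned for total nuclear fluorescence. Compounds raising the fraction of nuclei with elevated DNA content count as re-replication inducers.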

Experiment [13] is described as follows: Quantitative high throughput screen for delayed death inhibitors of the malarial parasite plastid, 96 hour incubation (AID 488745). Further: on the % scale 0 is the no-effect control and ±100 the full control effect; nearly all actives have a fitted effect of over 70% in size. The method, boiled down:
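P. falciparum carrying an integrated firefly luciferase reporter, grown in erythrocytes (2% hematocrit, 0.1% parasitemia final) in RPMI 1640/0.5% Albumax, was exposed to compound for 96 h (two generations) at 37 C, 5% CO2. Luminescence decrease indicated growth inhibition.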

The nature of experiment [14]: Quantitative high throughput screen for delayed death inhibitors of the malarial parasite plastid, 48 hour incubation (AID 488752). Further: on the % scale 0 is the no-effect control and ±100 the full control effect; nearly all actives have a fitted effect of over 65% in size. The essentials:
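Erythrocytes infected with P. falciparum carrying an integrated firefly luciferase reporter (2% hematocrit, 0.1% parasitemia final) were exposed to compounds in RPMI 1640/0.5% Albumax for 48 h at 37 C, 5% CO2. Growth inhibition was scored as reduced luminescence.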

In experiment [15] the target is M-phase phosphoprotein 8 (Homo sapiens) (UniProt Q99549). The experiment is described as follows: qHTS Validation Assay for Inhibitors for MPP8 Chromodomain Interactions with Methylated Histone Tails (AID 488949).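 Further: 50 nM MPP8 with 50 nM peptide preformed then compounds added for 30 min; AlphaScreen signal from MPP8 chromodomain bound to biotinylated H3K9me3 peptide; top concentration of the series differs between compounds; on the % scale 0 is the no-effect control and ±100 the full control effect; nearly all actives have a fitted effect of over 55% in size.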 The method, boiled down: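 50 nM MPP8 + 50 nM b-H3K9me3 peptide, PBS pH 7.4/0.01% Tween-20, 30 min RT; + cpd 30 min RT; + AlphaScreen donor/Ni-chelate acceptor beads 10 ug/mL final, 30 min dark; luminescence read.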
Chain of M-phase phosphoprotein 8 (Homo sapiens) (Q99549 whole entry, looked up): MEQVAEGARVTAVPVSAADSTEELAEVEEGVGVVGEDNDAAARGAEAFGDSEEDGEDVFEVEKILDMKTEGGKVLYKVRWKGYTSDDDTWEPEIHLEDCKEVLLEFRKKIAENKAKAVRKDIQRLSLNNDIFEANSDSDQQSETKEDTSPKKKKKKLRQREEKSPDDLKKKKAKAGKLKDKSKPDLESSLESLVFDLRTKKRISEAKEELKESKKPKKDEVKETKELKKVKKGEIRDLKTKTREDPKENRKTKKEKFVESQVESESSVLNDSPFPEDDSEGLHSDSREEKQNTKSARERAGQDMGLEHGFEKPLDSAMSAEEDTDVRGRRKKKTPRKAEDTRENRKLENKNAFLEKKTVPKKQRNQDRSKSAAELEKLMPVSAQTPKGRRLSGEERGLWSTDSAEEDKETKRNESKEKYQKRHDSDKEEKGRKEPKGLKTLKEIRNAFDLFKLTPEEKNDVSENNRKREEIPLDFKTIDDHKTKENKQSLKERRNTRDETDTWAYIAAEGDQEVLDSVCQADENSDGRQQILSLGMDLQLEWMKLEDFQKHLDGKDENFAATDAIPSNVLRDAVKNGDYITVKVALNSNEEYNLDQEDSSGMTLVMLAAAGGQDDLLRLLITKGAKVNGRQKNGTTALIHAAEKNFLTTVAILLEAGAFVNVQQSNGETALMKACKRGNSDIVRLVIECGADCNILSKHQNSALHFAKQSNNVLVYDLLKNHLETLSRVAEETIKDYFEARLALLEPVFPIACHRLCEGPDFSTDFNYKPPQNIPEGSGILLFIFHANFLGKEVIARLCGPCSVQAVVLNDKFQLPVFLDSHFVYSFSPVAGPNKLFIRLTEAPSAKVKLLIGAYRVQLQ

Experiment [16] deals with Galactokinase (Homo sapiens) (UniProt P51570). The experiment is described as follows: qHTS Validation Assay for Inhibitors of Human Galactokinase (GALK) (AID 493189). Further: 0% is about no effect. The method, boiled down:
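5 nM GALK / 100 uM galactose / 35 uM ATP, 20 mM HEPES pH8.0, 5 mM MgCl2, 60 mM NaCl, 1 mM DTT, 0.01% BSA (final). RT 1 h; Kinase-Glo Plus luminescence.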

The nature of experiment [17]: Validation screen for small molecules that induce DNA re-replication in SW480 colon adenocarcinoma cells (AID 504364). Further: 0% is about no effect. The method, boiled down:
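SW480 cells seeded at 250 per well were exposed to compound or DMSO for 48 hr at 37 C, 5% CO2, then stained with Hoechst for 40 min. DNA content per nucleus was imaged (405 nm ex, 500-530 nm em).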

Experiment [18] addresses Voltage-gated inwardly rectifying potassium channel KCNH2 (Homo sapiens) (UniProt Q12809). The experiment is described as follows: qHTS Assay for Small Molecule Inhibitors of the Human hERG Channel Activity (AID 588834).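 Further: top concentration of the series differs between compounds; on the % scale 0 is the no-effect control and ±100 the full control effect; lower thallium flux fluorescence means stronger hERG block; nearly all actives have a fitted effect of over 50% in size.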 The method, boiled down: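 hERG-BacMam U2OS, 2000 cells/well; 0.7X FluxOR loading 1 hr RT dark; cpd ~10 min 37 °C; stim buffer; FDSS fluorescence 2 min @ 1 s; AC50 Hill fit.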

Experiment [19] concerns Zika virus NS2B-NS3 protease. As to the kind of experiment: Primary screen GU AMC qHTS for Zika virus inhibitors (AID 1347154).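 Further: 0% = no-inhibitor control and -100% = no-enzyme control; nearly all actives have a fitted effect of over 70% in size.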 The essentials: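 Unlinked Zika NS2B hydrophilic domain/NS3 protease domain noncovalent complex (25 nM final) in 10 mM Tris-HCl pH 8.0, 0.01% Tween 20, with AMC peptide substrate. Fluorescence (ex 340, em 450 nm) change over 15 min, room temperature; percent inhibition fitted to 4-parameter Hill equation.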

A short description of experiment [20]: Counterscreen qHTS for small molecule stabilizers of the endoplasmic reticulum resident proteome: GLuc-NoTag assay (AID 1508627).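 Further: SH-SY5Y cells given compound then 100 nM thapsigargin to empty ER calcium; 0% = thapsigargin alone and -100% = DMSO vehicle control.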 The essentials:
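SH-SY5Y cells stably expressing constitutively secreted GLuc (no SERCaMP tag) were pre-incubated 5 h, treated with compound for 19 h, then 100 nM thapsigargin for 4 h at 37C; medium GLuc read by coelenterazine luminescence.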
(The purpose of a counterscreen is to sort out artefacts and off-target activity.)

Chain of Voltage-gated inwardly rectifying potassium channel KCNH2 (Homo sapiens) (Q12809 whole entry, looked up): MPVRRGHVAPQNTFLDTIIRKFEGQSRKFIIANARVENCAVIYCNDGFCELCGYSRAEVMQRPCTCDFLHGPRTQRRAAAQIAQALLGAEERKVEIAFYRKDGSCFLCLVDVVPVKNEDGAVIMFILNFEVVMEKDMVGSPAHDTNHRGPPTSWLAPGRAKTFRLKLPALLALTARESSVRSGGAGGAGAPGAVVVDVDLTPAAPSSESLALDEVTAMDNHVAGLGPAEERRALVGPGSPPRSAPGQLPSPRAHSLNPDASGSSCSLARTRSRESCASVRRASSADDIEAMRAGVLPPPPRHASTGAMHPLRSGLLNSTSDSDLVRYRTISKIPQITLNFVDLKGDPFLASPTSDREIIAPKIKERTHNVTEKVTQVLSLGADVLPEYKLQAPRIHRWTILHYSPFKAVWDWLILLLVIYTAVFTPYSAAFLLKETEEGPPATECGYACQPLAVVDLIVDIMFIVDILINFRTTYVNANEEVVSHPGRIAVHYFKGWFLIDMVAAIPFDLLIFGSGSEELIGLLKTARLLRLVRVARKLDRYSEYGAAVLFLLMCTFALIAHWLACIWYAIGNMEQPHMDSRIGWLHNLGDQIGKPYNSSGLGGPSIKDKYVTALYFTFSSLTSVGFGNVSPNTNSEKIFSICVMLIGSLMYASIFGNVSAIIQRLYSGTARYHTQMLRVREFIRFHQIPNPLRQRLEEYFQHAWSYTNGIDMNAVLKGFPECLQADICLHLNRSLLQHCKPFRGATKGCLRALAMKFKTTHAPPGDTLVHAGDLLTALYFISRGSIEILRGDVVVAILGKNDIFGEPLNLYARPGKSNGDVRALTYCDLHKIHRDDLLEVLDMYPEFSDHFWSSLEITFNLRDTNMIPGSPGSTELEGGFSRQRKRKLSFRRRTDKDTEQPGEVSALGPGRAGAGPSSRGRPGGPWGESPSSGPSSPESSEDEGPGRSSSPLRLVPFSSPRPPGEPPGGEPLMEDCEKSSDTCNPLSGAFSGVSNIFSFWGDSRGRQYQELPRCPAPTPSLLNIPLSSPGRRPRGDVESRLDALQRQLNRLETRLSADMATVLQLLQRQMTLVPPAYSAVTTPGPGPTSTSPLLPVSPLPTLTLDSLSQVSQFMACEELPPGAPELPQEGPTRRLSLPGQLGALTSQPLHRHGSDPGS
Chain of Galactokinase (Homo sapiens) (P51570 whole entry, looked up): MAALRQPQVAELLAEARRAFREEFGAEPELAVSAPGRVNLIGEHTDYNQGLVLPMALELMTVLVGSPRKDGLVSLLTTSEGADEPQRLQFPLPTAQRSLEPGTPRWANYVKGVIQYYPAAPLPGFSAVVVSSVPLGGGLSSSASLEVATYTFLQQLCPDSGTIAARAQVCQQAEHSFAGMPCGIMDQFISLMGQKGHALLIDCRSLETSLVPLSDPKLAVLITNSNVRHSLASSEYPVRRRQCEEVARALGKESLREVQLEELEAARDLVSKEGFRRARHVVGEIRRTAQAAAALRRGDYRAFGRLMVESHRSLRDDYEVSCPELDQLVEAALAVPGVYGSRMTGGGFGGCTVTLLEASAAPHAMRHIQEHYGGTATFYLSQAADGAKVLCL
Chain of ATP-dependent DNA helicase Q1 (Homo sapiens) (P46063 whole entry, looked up): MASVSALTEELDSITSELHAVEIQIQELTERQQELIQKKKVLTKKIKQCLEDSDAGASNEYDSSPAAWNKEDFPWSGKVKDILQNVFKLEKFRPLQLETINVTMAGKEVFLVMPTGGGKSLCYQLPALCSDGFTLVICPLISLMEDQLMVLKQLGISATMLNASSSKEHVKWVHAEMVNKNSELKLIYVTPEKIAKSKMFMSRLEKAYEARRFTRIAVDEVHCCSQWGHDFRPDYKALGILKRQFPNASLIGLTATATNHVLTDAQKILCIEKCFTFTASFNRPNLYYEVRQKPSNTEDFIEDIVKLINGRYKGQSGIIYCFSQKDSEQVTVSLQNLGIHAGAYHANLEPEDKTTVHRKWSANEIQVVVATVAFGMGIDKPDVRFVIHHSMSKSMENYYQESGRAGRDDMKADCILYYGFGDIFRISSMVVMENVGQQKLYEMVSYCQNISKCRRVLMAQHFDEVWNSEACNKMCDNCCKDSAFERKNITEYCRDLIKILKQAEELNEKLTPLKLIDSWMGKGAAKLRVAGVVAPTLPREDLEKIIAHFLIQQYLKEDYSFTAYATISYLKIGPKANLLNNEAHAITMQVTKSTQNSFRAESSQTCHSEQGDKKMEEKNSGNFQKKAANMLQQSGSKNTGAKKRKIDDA

Turning to `C/C=C1\C(=O)CC2C3CCC4=CC(=O)CC[C@]4(C)C3CC[C@]12C` (stereo partly drawn), the molecule was classed as inactive in [1], in experiment [16] and in [17]. Further, in [2] (at 57.5 µM (top of the series)), the activity change, negative = inhibition was 1.38% (inactive). Also, the max response in experiment [2] (measured here: cell count channel max response) came to 72.1%; in [2] (measured here: lipid channel max response), 74.6%. The Potency result in [3], in experiment [4], in experiment [5], in experiment [11], in experiment [12] and in experiment [13] was “inactive” throughout. In addition, the Potency result in [14], in experiment [15], in experiment [18] and in experiment [19] was “inactive” each time. Besides, the Potency in [6] was 11.2 µM (active); in [7], 14.1 µM (active); in experiment [8] it was 10 µM (active); in [9], 7.08 µM (active); in experiment [10], 11.2 µM (active).
Regarding `COc1ccc(NC(=O)c2cc(OCCCN(C)C)nn2Cc2ccccc2)cc1`, the Potency result in experiment [19] and in [20] was “inactive” in each case.
